# In the library only some 3.4% were active in any assay of this set; here they are far more common.
# ADAM10 inh = human ADAM10 inhibitors, primary screen, biochemical, QFRET, HTS; recombinant ADAM10, EDANS/DABCYL FRET peptide cleavage, 3 h; AID 720582, 2013; inhibition, % at 7 µM; Disintegrin and metalloproteinase domain-containing protein 10 (Homo sapiens), O14672; 370,000 compounds, 0.62% hits;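 active means inhibition above a per-campaign cutoff equal to the mean of compounds falling between control-based bounds plus 3 SD, cut at about 20% in these data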;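 further: 0% = DMSO wells while the 100% control is not disclosed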
# KLK7 zymogen act = proKLK7 zymogen activators, primary screen, biochemical, fluorescence intensity; Kallikrein-7 (Homo sapiens), P49862; purified proKLK7, EDANS-DABCYL substrate fluorescence; 100% is mature enzyme control, 0% vehicle; activation, % at 7 µM; 370,000 compounds, 0.9% hits;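 active means activation above the mean of all tested compounds plus 3 SD, computed per campaign excluding outliers beyond control limits, cut at about 13% in these data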
# PLC-beta3 inh = human PLC-beta3 inhibitors, primary screen, biochemical, fluorescence; inhibition, % at 12.2 µM; 370,000 compounds, 0.18% hits; Purified PLC-beta3, fluorogenic substrate; AID 720704, 2013;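 further: 0% = median of compound wells on plate and 100% = full blocker control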
# sPLA2-III inh = human group III sPLA2 inhibitors, primary screen, biochemical, QFRET, BODIPY PC-A2 liposome substrate; Group 3 secretory phospholipase A2 (Homo sapiens), Q9NZ20; QFRET BODIPY PC-A2 liposome hydrolysis, fluorescence; inhibition, % at 12.2 µM; 370,000 compounds, 0.56% hits; AID 743126, 2013;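 active means inhibition above mean plus 3 SD of compounds lying within the high and low control bounds, cut at about 19% in these data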;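 further: 0% = median of test compound wells and 100% = no enzyme DMSO wells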
# PLCg1 inh = PLC-gamma1 enzyme inhibitors, primary screen, biochemical, fluorescence, purified enzyme; fluorogenic substrate; 370,000 compounds, 0.84% hits; 1-phosphatidylinositol 4,5-bisphosphate phosphodiesterase gamma-1 (Homo sapiens), P19174; inhibition, % at 12.2 µM; AID 720700, 2013; in the data active means inhibition above about 9.5%
# ADAM17 inh = ADAM17 inhibitors, primary screen, biochemical, QFRET; 370,000 compounds, 0.83% hits; Disintegrin and metalloproteinase domain-containing protein 17 (Homo sapiens), P78536; AID 720648, 2013; recombinant ADAM17, EDANS/DABCYL FRET peptide cleavage; inhibition, % at 6.95 µM;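 active means inhibition above the mean of compounds lying between control limits plus 3 SD, set per campaign, cut at about 8.5% in these data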;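 further: 0% = DMSO-only wells as the low control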
# PLCgamma1 ctr = PLC-gamma1 enzyme inhibitors, counter-screen for PLC-beta3 inhibitor project, biochemical, fluorescence | shares compounds with PLCg1 inh | purified PLC-gamma1, fluorogenic substrate | inhibition, % at 12.3 µM | 3,300 compounds, 3.1% hits; in the data active means inhibition above about 9.5%
# PLCbeta3 conf = PLC-beta3 inhibitor confirmation, biochemical, fluorescence, purified enzyme; shares compounds with PLCg1 inh; AID 743261, 2014; 3,300 compounds, 1% hits; fluorogenic substrate fluorescence; inhibition, % at 12.3 µM
# * marks the source's active call; other numbers are inactive results; i = inactive; x = no result shown. Unless noted, no stated cut-off is given here; in the data, active means inhibition above about 11%; inactive means the rest.
SMILES,ADAM10 inh,KLK7 zymogen act,PLC-beta3 inh,sPLA2-III inh,PLCg1 inh,ADAM17 inh,PLCgamma1 ctr,PLCbeta3 conf
O=C(NCC1CCN(Cc2ccc(Cl)cc2)CC1)C1CCCN(c2ncnc3c2nc2n3CCCCC2)C1 (configuration not stated),2.6,0.6,-7.4,-30.4,10.8*,2.4,-3.1,-1.5
COc1ccc(C(=O)NCC(=O)OC2CCCCC2=O)cc1 (configuration not stated),10.8,-0.2,13.6*,12.0,8.1,4.6,0.5,0.8
CCN(CCNCC(O)COc1ccccc1C(C)C)c1cccc(C)c1 (configuration not stated),10.0,-0.1,-1.1,-11.3,16.9*,-0.5,1.3,1.9
O=C(c1ccccc1)N1CCN=C1SCc1ccc([N+](=O)[O-])cc1,2.2,0.3,-2.7,-1.7,9.6*,2.7,-2.7,0.4
COc1ccccc1NC(=O)C(=N\O)/C(C)=N/O,5.6,-0.1,3.7,-5.5,11.1*,7.1,-6.0,0.0
O=C(CCc1ccccc1)Oc1ccccc1[N+](=O)[O-],0.7,0.2,8.9,3.8,12.9*,1.6,-7.8,0.4
CCN1CCN(c2nc(N)c([N+](=O)[O-])c(Nc3ccc(C)cc3)n2)CC1,8.1,0.1,7.9,-13.8,13.1*,0.2,-6.1,5.2
COC(=O)c1ccccc1NS(C)(=O)=O,0.7,-0.5,-5.3,8.7,2.0,-3.8,x,x
C=CCN1C(=O)[C@H](CC(=O)NCC23CC4CC(CC(C4)C2)C3)[C@@]2(C(=O)OC)CCCCC=C12,-0.6,0.2,4.3,-2.9,1.2,-0.8,x,x
COC(=O)[C@H](CC(C)C)NC(=O)Nc1ccc2c(c1)OCCO2,8.1,0.2,8.7,6.3,12.3*,4.9,-5.1,-2.8
CN1C(=O)C2(Nc3ccccc3-c3nc4ccccc4n32)c2ccccc21 (configuration not stated),-21.6,-0.6,-36.8,-11.0,-21.3,-5.6,x,x
O=C(CCc1nc(-c2ccccc2F)no1)NCCN1CCOCC1,3.5,0.0,14.4*,3.6,3.9,3.7,-13.9,3.2
N#Cc1ccccc1S(=O)(=O)N1CCN(CC(O)CN2CCOCC2)CC1 (configuration not stated),-16.4,-0.8,0.4,12.8,9.7*,-2.1,-4.2,1.3
CC(c1c[nH]c2ccccc12)c1c[nH]c2ccc(Br)cc12 (configuration not stated),-2.8,0.3,-7.8,-30.0,-3.9,-0.4,x,x
CC1Cc2ccccc2N1C(=O)c1cc2c(=O)n3ccccc3nc2n1C (configuration not stated),-30.6,1.9,-34.0,0.1,-31.2,-8.9,x,x
C#CNC(=O)C1(CC=C)CCNCC1,-2.1,0.5,12.5*,7.9,4.2,5.2,-5.1,-1.7
Cc1ccc(CCNC(=O)CS(=O)Cc2nc(-c3ccccc3Cl)oc2C)cc1 (configuration not stated),18.2,0.1,-2.6,-10.4,9.7*,2.9,-5.7,-4.2
C/C(C=NNC(=O)CSc1nc2ccccc2n1C)=C\c1ccccc1,7.9,0.4,1.3,-5.1,-0.2,3.7,x,x
O=C(NCc1ccccc1Cl)c1ccc(CS(=O)Cc2ccc(Cl)cc2)o1 (configuration not stated),2.6,0.0,-4.9,-26.1,9.5*,2.2,2.0,6.9
O=C(CNC(=O)c1cnccn1)Nc1ccc(F)c(F)c1F,8.1,-0.2,5.0,11.9,10.6*,3.6,-2.6,2.0
CCc1cccc(CC)c1NC(=O)COC(=O)c1cccc(S(=O)(=O)N2CCc3ccccc3C2)c1,-3.0,-0.3,2.8,1.3,-0.3,-0.5,x,x
COc1ccc(CNCCC(c2ccc(OC(C)C)cc2)c2ccccc2OC)cc1 (configuration not stated),3.7,-0.2,-0.4,2.3,8.0,1.0,x,x
CCCCC#CC(CC)NCc1ccc(OC)cc1OC (configuration not stated),5.6,x,5.1,-8.4,2.9,1.3,x,x
COC(=O)C1CN(Cc2cn(Cc3ccc(OC)cc3)nn2)CCS(=O)(=O)N1Cc1ccccc1 (configuration not stated),-9.3,-0.4,-2.5,4.6,-1.2,-0.8,x,x
O=C(CCN1C(=O)/C(=C\c2ccco2)SC1=S)Nc1ccc(C(=O)O)c(O)c1,0.1,-0.2,-6.7,-18.3,37.4*,-3.7,13.7*,-25.0
SMILES,ADAM10 inh,KLK7 zymogen act,PLC-beta3 inh,sPLA2-III inh,PLCg1 inh,ADAM17 inh,PLCgamma1 ctr,PLCbeta3 conf
CC1CCN(CC(CS(=O)(=O)c2ccc([N+](=O)[O-])cc2)N2CCC(C)CC2)CC1 (configuration not stated),10.7,-0.5,11.2*,0.1,5.3,-0.6,-6.0,-3.8
CC(C)C(C#CC1CC1)N(Cc1ccc2c(c1)OCO2)C(N)=NC(=O)/C=C/c1ccccc1 (configuration not stated),5.5,0.7,0.1,-7.9,-1.1,2.9,x,x
Cc1oc2c(CN(C)C)c(O)ccc2c(=O)c1-c1ccc2ccccc2n1,-7.0,-0.3,-6.6,-2.1,-5.5,-6.5,x,x
CCCc1nc2ccccc2c(C(=O)OCC(=O)NC2CC2)c1CC,-3.0,-0.1,-1.8,-0.8,-4.0,-0.6,x,x
O=C(Nc1ccc(F)cc1)OCc1cn(Cc2cccc(C(F)(F)F)c2)nn1,13.3,0.8,0.7,-8.6,-0.2,3.3,x,x
Cc1ccc(NC(=O)c2nn(C34CC5CC(CC(C5)C3)C4)cc2[N+](=O)[O-])cc1,16.5,1.1,13.7*,-6.5,12.3*,2.9,7.4,11.1*
CC(=O)Nc1ccc(S(=O)(=O)c2ccc(C)cc2)cc1,-3.5,0.0,-4.5,1.6,10.1*,3.2,-7.1,-4.0
O=c1cc2oc3cc(O)c(O)cc3c(-c3ccccc3[N+](=O)[O-])c-2cc1O,5.8,0.0,8.7,18.1,12.9*,2.9,17.2*,8.8
COc1ccccc1N1CCN(C(c2ccc(Cl)cc2)c2nnnn2C(C)(C)C)CC1 (configuration not stated),16.4,0.7,5.3,14.3,12.8*,4.4,5.5,5.4
O=C(Cc1ccccc1)Nc1nnc(-c2cccnc2)s1,0.6,-0.5,1.1,0.8,-0.8,-0.7,x,x
Cc1cc(C)n(CCOc2nonc2N)n1,-3.4,-0.6,11.8*,4.1,11.2*,1.0,-3.0,0.2
O=C(O)c1ccccc1-c1nc2ccccc2c(=O)[nH]1,7.6,-0.1,6.3,4.2,9.9*,4.7,1.6,0.4
COC(=O)c1ccc(N2C(=O)C3CC=CC(C)C3C2=O)cc1 (configuration not stated),5.3,-0.2,3.5,-0.2,10.4*,3.3,-4.5,-2.3

# From PubChem BioAssay
